IL-1B inflam inh: blocks inflammasome-driven IL-1 beta release. hit rate 4.7% among 360,000. AID 743279. THP-1 LPS/ATP IL-1B secretion, AlphaLISA, 16 h; active compounds read low. activity change, % at 57.5 µM; in the data active = activity change below about -50%; inconclusive = mostly about -30% to -49%; also: % is scaled to controls: 0 for no effect and ±100 for the full control effect
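Secreted IL-1B measured by AlphaLISA bead assay after 16 h compound exposure of THP-1 cells; compounds (final up to 57.5 uM) added 1 h before LPS (250 ng/mL) and ATP (1.25 mM) stimulation; lower signal means less secretion.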
DRD3 agonist: activates the human D3 dopamine receptor; P35462; D3R DiscoveRx beta-arrestin cells, luminescence, 90 min; max activation, %; hit rate 0.58% among 410,000; AID 652048; in the data active = max activation above about 30%; also: 0% is about no effect
Target sequence (P35462 whole entry, looked up): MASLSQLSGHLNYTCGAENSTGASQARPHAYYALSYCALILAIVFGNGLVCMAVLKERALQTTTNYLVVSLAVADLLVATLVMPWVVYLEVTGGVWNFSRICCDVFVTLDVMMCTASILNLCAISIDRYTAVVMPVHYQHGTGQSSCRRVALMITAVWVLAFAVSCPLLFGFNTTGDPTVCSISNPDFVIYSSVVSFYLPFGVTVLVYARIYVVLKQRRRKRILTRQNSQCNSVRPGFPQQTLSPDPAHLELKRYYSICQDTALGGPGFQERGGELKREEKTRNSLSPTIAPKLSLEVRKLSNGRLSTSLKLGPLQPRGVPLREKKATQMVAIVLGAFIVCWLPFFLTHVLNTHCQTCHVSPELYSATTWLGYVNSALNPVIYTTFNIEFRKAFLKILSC
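Agonist-mode cell screen: cells plated at 1500/well and incubated overnight at 37 °C, then exposed to library compounds for 90 min at 37 °C. Detection reagent was added for 30–60 min at room temperature, and luminescence was read.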
DT40 TDP1 no CPT: qHTS for Inhibitors of human tyrosyl-DNA phosphodiesterase 1 (TDP1): qHTS in cells in absence of CPT; hit rate 15% among 420,000; DT40 Tdp1-/- hTDP1 cells, no CPT, ATP luminescence, 48 h; AID 686978, 2013; Potency, µM (series often up to 46.2 µM), without a hit: at the highest dose activity change, negative = growth inhibition, hits mostly inhibitors; also: potency is read from the fitted curve at half-maximal effect; % is scaled to controls: 0 for no effect and ±100 for the full control effect; nearly all actives have a fitted effect of over 55% in size
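Camptothecin absent (DMSO only). Human TDP1-complemented DT40 knockout cells, 400 cells/well, 37 °C for minimum 48 hr; ATP measured via CellTiter-Glo, 30 min dark incubation, luminescence.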
DRD3 antagonist: antagonists of human D3 dopamine receptor. P35462. D3R cells, DiscoveRx beta-arrestin luminescence, antagonist mode; active compounds read low. max response, negative = inhibition, %. hit rate 2.5% among 360,000. AID 652054; in the data active = max response below about -50%; inconclusive = no clear call, values can overlap the other calls; also: % is scaled to controls: 0 for no effect and ±100 for the full control effect
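Cells plated overnight at 1500 cells/well, then exposed to library compounds with dopamine controls for 90 minutes at 37 degrees C. DiscoveRx reagent added for 30–60 minutes at room temperature; luminescence read, quantitative HTS format.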
DT40 TDP1 CPT: growth inhibition of DT40 Tdp1-/-;hTDP1 cells with camptothecin (screen for TDP1 inhibitors) | chicken DT40 Tdp1-/-;hTDP1 cells + 20 nM CPT, ATP luminescence, 48 h | Potency, µM (series often up to 46.2 µM), inactives show top-dose activity change, negative = growth inhibition, most hits filed as inhibitors | hit rate 12% among 420,000 | AID 686979; also: potency is read from the fitted curve at half-maximal effect; % is scaled to controls: 0 for no effect and ±100 for the full control effect; nearly all actives have a fitted effect of over 55% in size
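Chicken DT40 Tdp1-/- cells complemented with human TDP1, 400 cells/well, exposed to compounds plus 20 nM camptothecin for at least 48 h at 37 C; viability read as ATP content by CellTiter-Glo luminescence.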
ClpP mod: qHTS Assay for Activators of ClpP | purified B. subtilis ClpP, FRET peptide cleavage, 20 min | hit rate 1.9% among 340,000 | Potency, µM (highest dose often 57.5 µM), without a hit: top-dose activity change, negative = active | AID 651965, 2013 | ATP-dependent Clp protease proteolytic subunit (Bacillus subtilis (strain 168)), P80244; active = well fitted falling curve with a large enough effect; inconclusive = small, poorly fitted or top-dose-only effect; inactive = no such curve, though single readings can be large or run the other way; also: potency is read from the fitted curve at half-maximal effect; the source files actives as falling curves though it sought activators and does not explain the sign; nearly all actives have a fitted effect of over 65% in size
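ClpP 10 microg/mL final, pH 8 Tris/KCl buffer with BSA, glycerol, Tween-20; compound pinned in; FRET-FV substrate; RT 20 min; Ex320/Em430; ΔFRET vs ADEP 5.8 microM, DMSO, no enzyme.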
Starred values were filed as active, the others as inactive; ? = inconclusive; . = no result given; ! = not confirmed by another sample; [ ] = dose if it differs, or a comment. An excerpt weighted towards active compounds, which were near 21% of everything screened. Unless noted, calls follow the shape of the dose curve; as a rule, active = well fitted inhibition curve with a large enough effect; inconclusive = small, poorly fitted or top-dose-only effect; inactive = flat fitted curve, though single readings scatter.

SMILES | IL-1B inflam inh | DRD3 agonist | DT40 TDP1 no CPT | DRD3 antagonist | DT40 TDP1 CPT | ClpP mod
CC(C)COc1ccc(C(=O)N2CCN(CCc3ccccn3)CC2)cc1 | . | -12 | -23% | . | -23% | 0%
c1ccc(-n2c(SCC3CCCCO3)nnc2-c2cccs2)cc1 (centres undefined) | -11 | -10 | ? | 0 | 18µM* | ?
COc1ccc(C(=O)N2N=C(c3cccc(OC)c3)CC2(O)C(F)(F)F)cc1 (centres undefined) | ? | -3 | 23µM* | 9 | ? | .
CC(C)CN(C(=O)CN(C)CC(=O)Nc1ccc(Cl)c(C(F)(F)F)c1)c1c(N)n(CC(C)C)c(=O)[nH]c1=O | -66* | 18 | 18µM* | 4 | ? | .
COc1cccc(C(=O)NNC(=O)C(=O)Nc2cccc3ccccc23)c1 | -5 | -4 | ? | 9 | ? | .
O=C(Nc1nc(-c2ccco2)c(-c2ccco2)s1)C1CC(=O)N(c2ccc3c(c2)OCCO3)C1 (centres undefined) | -21 | 3 | ? | ? | 16µM* | -9%
CN1c2ccccc2C(C)(C)C12C=Nc1c(ccc3ccccc13)O2 (centres undefined) | -58* | 3 | -6% | 16 | 1% | -6%
Cc1cc(N/N=C/c2ccccc2[N+](=O)[O-])nc(-n2nc(C)cc2C)n1 | -97* | -25 | 0.92µM* | ? | 1.2µM* | -3%
Cc1ccc(S(=O)(=O)N(C)C)cc1NC(=O)c1ccc2ccccc2n1 | 19 | 0 | ? | 3 | 21µM* | -4%
CSc1nc2ccc(NC(=O)CS(=O)(=O)c3ccccc3)cc2s1 | -22 | -5 | ? | 10 | -8% | -2%
COc1cccc2c3c(c(C)nc12)CC(CO)O3 (centres undefined) | . | . | -19%[9.04 µM] | . | ? | .
CN(C)S(=O)(=O)c1ccc(S(=O)(=O)N(Cc2ccco2)Cc2ccccc2Cl)cc1 | 9 | 16 | 16µM* | 14 | 21µM* | 0%
Cc1ccc(NC(=O)Cn2c(=O)n(-c3ccccc3)c(=O)c3ccc(C(=O)NCc4ccc5c(c4)OCO5)cc32)c(C)c1 | . | -10 | -14% | . | ? | -22%
Cc1ccc(C(=O)COc2ccccc2C(=O)Nc2ccccc2)cc1 | -8 | -18 | ? | -23 | ? | ?
CCC(=O)c1ccc(N2CCN(C(=O)c3ccccc3F)CC2)c(F)c1 | 0 | 9 | 21µM* | 5 | 10µM* | .
Cc1ccc(CNC(=O)CCCCn2c(=O)c3ccccc3n(Cc3ccc(Cl)cc3)c2=O)cc1 | . | -17 | ? | . | -5% | 0%
CCN(CC)S(=O)(=O)c1ccc2c(c1)[nH]c(=S)n2CC | 0 | 2 | -28% | 3 | -11% | .
Cc1ccc(/C=C/c2nc3ccccc3s2)s1 | -1 | -1 | -25% | -12 | -12% | -7%
CCOC(=O)c1[nH]c2ccccc2c1NC(=O)c1cc(OC)cc(OC)c1 | . | 9 | 23µM* | . | 23µM* | -2%
COC(=O)c1ccc(NC(=S)NC(=O)C2CCC2)cc1 | -10 | 9 | 13% | -3 | 0% | -2%
NC(=O)CSc1nc2ccccc2n1Cc1ccccc1 | 12 | 6 | 24% | 6 | -6% | 0%
COc1ccc(-n2c(CNC(=O)c3cccc4ccccc34)nnc2SC)cc1 | . | . | -21% | . | 9% | .
Cc1ccc(S(=O)(=O)N(Cc2ccccc2)Cc2ccco2)cc1 | 2 | -17 | ? | 7 | 9.2µM* | -2%
COC(=O)CN1C(=O)C(C)(C)c2cc(S(=O)(=O)Nc3ccc(C(C)C)cc3)ccc21 | . | 4 | 4% | . | -2% | 1%
Cc1cc(NC(=O)Cn2nnc3sc4c(c3c2=O)CCC(C(C)(C)C)C4)no1 (centres undefined) | -27 | 15 | ? | -10 | 11µM* | -5%
COCCNC(=S)NNc1cccc(C(=O)O)c1 | 11 | -2 | ? | -3 | ? | 0%
CCN1C(=O)[C@H]2[C@@H](c3ccc(OC)cc3)N[C@]3(CCCN(Cc4ccccc4)C3=O)[C@H]2C1=O | 17 | -4 | ? | 19 | 4% | 1%
